The source of these data is ChEMBL document CHEMBL1961873, “Compounds: GSK PKIS; Assays: Nanosyn kinase panel” (2012).

The target in assay [1] is Casein kinase I isoform gamma-2 (Homo sapiens) (UniProt P78368). The following applies: at 1 µM.
Assay [2] concerns the target Casein kinase I isoform gamma-3 (Homo sapiens) (UniProt Q9Y6M4). The following applies: at 0.1 µM.
Assay [3] has the same target. Particulars: at 1 µM.
Assay [4] has as its target Cyclin-dependent kinase 1 (Homo sapiens) (UniProt P06493). The following applies: at 0.1 µM.
Assay [5] has the same target. Particulars: at 1 µM.
Assay [6] has as its target Cyclin-dependent kinase 2 (Homo sapiens) (UniProt P24941). Particulars: at 0.1 µM.
Assay [7] has the same target. Particulars: at 1 µM.
Assay [8] has the same target. Particulars: at 0.1 µM. This is another data set of the same source.
Assay [9] shares this target. Particulars: at 1 µM. This is another data set of the same source.
Assay [10] deals with CDK3/Cyclin E (Homo sapiens) (UniProt P24864+Q00526). Particulars: at 0.1 µM.
CDK3/Cyclin E (Homo sapiens), sequence (P24864 whole entry, looked up): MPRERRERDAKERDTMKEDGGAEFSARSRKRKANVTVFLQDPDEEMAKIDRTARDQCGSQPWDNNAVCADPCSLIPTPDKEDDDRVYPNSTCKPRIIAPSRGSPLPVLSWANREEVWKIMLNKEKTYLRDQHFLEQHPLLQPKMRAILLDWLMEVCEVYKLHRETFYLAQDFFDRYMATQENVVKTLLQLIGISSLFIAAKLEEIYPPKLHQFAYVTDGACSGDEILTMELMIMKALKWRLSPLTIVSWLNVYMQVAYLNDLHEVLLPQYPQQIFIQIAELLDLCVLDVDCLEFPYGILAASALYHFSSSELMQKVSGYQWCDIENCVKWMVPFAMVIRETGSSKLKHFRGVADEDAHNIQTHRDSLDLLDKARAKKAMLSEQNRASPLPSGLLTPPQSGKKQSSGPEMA
CDK3/Cyclin E (Homo sapiens), sequence (Q00526 whole entry, looked up): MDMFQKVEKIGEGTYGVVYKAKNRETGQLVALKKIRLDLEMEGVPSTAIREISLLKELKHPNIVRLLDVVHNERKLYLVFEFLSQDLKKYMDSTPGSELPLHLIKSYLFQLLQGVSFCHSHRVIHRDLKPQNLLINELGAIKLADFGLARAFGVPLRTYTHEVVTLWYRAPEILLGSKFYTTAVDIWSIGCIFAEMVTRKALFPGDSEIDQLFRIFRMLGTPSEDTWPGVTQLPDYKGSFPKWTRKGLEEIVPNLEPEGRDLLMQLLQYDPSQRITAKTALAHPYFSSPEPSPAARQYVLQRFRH

One may read the inhibition as the drop in the measured response relative to a control, in per cent.

Cyclin-dependent kinase 1 (Homo sapiens), sequence (P06493 whole entry, looked up): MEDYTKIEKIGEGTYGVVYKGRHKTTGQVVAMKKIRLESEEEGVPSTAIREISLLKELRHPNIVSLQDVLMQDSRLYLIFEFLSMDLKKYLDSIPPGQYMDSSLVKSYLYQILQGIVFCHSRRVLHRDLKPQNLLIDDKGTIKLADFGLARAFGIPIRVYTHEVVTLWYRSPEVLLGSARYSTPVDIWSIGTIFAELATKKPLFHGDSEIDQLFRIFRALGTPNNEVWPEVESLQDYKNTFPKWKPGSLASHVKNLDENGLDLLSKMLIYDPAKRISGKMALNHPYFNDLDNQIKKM
Casein kinase I isoform gamma-3 (Homo sapiens), sequence (Q9Y6M4 whole entry, looked up, canonical isoform): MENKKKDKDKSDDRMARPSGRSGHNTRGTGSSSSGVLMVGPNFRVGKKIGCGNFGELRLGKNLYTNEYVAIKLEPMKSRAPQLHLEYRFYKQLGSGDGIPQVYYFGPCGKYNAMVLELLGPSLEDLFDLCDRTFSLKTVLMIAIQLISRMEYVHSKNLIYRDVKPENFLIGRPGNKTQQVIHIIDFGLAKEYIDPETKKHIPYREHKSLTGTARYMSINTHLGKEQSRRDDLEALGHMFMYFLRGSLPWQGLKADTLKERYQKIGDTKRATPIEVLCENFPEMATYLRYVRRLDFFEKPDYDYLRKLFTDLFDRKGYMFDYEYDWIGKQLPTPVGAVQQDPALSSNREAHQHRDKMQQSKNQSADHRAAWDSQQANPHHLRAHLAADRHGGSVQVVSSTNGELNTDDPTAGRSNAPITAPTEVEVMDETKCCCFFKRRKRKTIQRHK
Casein kinase I isoform gamma-2 (Homo sapiens), sequence (P78368 whole entry, looked up, canonical isoform): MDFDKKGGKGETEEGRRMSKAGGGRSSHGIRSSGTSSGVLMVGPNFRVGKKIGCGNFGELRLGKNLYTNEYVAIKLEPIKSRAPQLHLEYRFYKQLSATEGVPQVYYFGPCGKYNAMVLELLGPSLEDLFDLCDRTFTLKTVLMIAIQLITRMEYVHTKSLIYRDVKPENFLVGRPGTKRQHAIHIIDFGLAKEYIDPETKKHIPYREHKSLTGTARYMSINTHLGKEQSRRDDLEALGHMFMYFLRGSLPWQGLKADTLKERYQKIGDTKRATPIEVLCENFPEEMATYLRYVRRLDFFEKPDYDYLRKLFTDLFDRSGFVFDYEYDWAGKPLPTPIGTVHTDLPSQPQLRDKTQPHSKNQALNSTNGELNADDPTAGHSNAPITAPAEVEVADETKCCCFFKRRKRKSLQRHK

In the case of `CC1=C(C(=O)Nc2ccc3[nH]ncc3c2)C(c2ccc(F)cc2)N=C(c2ccc(C(F)(F)F)nc2)N1` (stereo not given), the inhibition in [1] is 2.44%; in [2], 0.89%; in assay [3], 1.64%; in assay [4] it was -0.29%; in assay [5], 0.48%; in [6], 2.22%. The inhibition was 3.53% in assay [7], 2.03% in [8], 3.67% in [9] and 0.12% in assay [10].
Consider `Cc1cc(O)cc(C)c1/C=C/c1cncc(C(=O)OC(C)(C)C)c1`, for which the inhibition in [1] is 3.13%; in [2], 2.26%; in assay [3], 3.16%; in assay [4] it was 0.41%; in [5], 3.26%; in [6], 1.03%. The inhibition in assay [7] was determined as 0.25%; in assay [8], 2.66%; in [9] it was 6.74%; in assay [10] it was 0.28%.
`COC(=O)Nc1nc2ccc(Oc3ccc(NC(=O)Nc4cc(C(F)(F)F)ccc4F)cc3)cc2s1`: the inhibition is -0.08% in assay [1]; -1.45% in assay [2]; 0.18% in [3]; 0.44% in [4]; 3.26% in assay [5]; 1.75% in [6]. In addition, the inhibition in assay [7] was 3.03%; in assay [8], 1.36%; in assay [9], 2.74%; in assay [10] it was 0.88%.
Take `CS(=O)(=O)CCNCc1ccc(-c2ccc3ncnc(Nc4ccc(OCc5ccccc5)cc4)c3c2)o1`: the inhibition is 2.81% in assay [1]; 2.43% in assay [2]; 1.23% in [3]; 0.68% in [4]; -4.99% in assay [5]; 1.6% in assay [6]. Moreover, the inhibition in assay [7] was 2.53%; in assay [8], 2.45%; in assay [9], 3.9%; in [10], -1.1%.
Take `O=C(Nc1n[nH]c2nnc(-c3cccnc3)cc12)C1CC1`: the inhibition in assay [1] was -0.48%; in assay [2], -0.12%; in assay [3], 0.24%; in [4] it was 33.3%; in assay [5] it was 72.5%; in assay [6] it was 65.5%. Further, the inhibition in assay [7] turned out to be 91.2%; in assay [8] it was 38.9%; in [9] it was 75.3%; in assay [10], 35.9%.
As for `CNC(=O)c1ncccc1Nc1nc(Nc2cc3c(cc2OC)CCCN3C(=O)CN(C)C)nc2[nH]ccc12`, the inhibition in assay [1] is 5.64%; in assay [2] it was 2.52%; in assay [3], 6.23%; in assay [4] it was 1.79%; in assay [5], 5.38%; in assay [6] it was 2.38%. The inhibition in assay [7] was 9.91%; in assay [8], 7.73%; in assay [9], 9.82%; in assay [10], 3.92%.
Turning to `CNC(=O)c1cncc(/C=C/c2ccccc2C)c1`, the inhibition in assay [1] was 2.72%; in assay [2], 2.23%; in assay [3], 3.55%; in assay [4], 1.72%; in assay [5], 7.81%; in assay [6], 1.87%. Moreover, the inhibition in assay [7] worked out at 11%; in assay [8], 12%; in [9], 16.4%; in [10], 7.08%.
Consider `N#Cc1cccc(Nc2ncc(-c3ccccc3)o2)c1`, for which the inhibition in [1] stood at 2.13%; in [2], 1.94%; in assay [3], 4.11%; in assay [4], 2.78%; in assay [5] it was 17.1%; in assay [6] it was 6.59%. Also, the inhibition is 44.4% in [7], 7.57% in assay [8], 40.1% in assay [9] and 10.1% in [10].
With `Cc1c2ccc(N(C)c3ccnc(Nc4cccc(S(N)(=O)=O)c4)n3)cc2nn1C`, the inhibition in assay [1] is 0.79%; in [2], -0.12%; in assay [3] it was 1.23%; in [4] it was -2.06%; in assay [5] it was 1.04%; in assay [6], -1.06%. The inhibition came out at 4.54% in [7], 2.08% in assay [8], 4.14% in [9] and 3.58% in assay [10].
As for `Fc1cccc(COc2ccc(Nc3ncncc3C#Cc3ccccc3)cc2Cl)c1`, the inhibition in [1] came out at 4.69%; in [2], 4.31%; in assay [3], 4.88%; in [4], 0.35%; in [5], 1.89%; in assay [6], 1.7%. For the same compound, the inhibition in assay [7] worked out at 5.5%; in assay [8], 4.38%; in [9] it was 4.99%; in assay [10], 1.59%.
Turning to `COc1cc(Nc2ncc(-c3ccccc3)o2)cc(OC)c1`, the inhibition in assay [1] came out at 5.36%; in assay [2] it was 5.09%; in assay [3], 3.43%; in assay [4], 0.36%; in [5] it was 4.4%; in [6], 1.87%. Further, the inhibition in assay [7] is 12.7%; in assay [8] it was 3.39%; in [9], 15.1%; in [10], -1.04%.
As to `COc1cc2c(cc1Nc1nc(Nc3cccc(F)c3C(N)=O)c3cc[nH]c3n1)N(C(=O)CN1CCN(C(C)C)CC1)CC2`, the inhibition in assay [1] came to 5.31%; in assay [2] it was 3.51%; in assay [3], 7.32%; in assay [4], 2.14%; in assay [5], 0.55%; in assay [6], 3.46%. The inhibition in assay [7] was 1.57%; in assay [8], 0.67%; in [9] it was 0.45%; in [10], -1.81%.
Turning to `NS(=O)(=O)c1cccc(N/C=C2\C(=O)Nc3ccccc32)c1`, the inhibition stood at 12.7% in assay [1]; 5.4% in assay [2]; 14% in assay [3]; 2.85% in assay [4]; 7.45% in [5]; 4.87% in assay [6]. Further, the inhibition came out at 8.39% in [7], 5.07% in [8], 16% in assay [9] and 4.56% in assay [10].
As to `CCOc1ccc2c(-c3ccnc(Nc4cc(OC)cc(C(F)(F)F)c4)n3)cnn2n1`, the inhibition in [1] is 2.72%; in assay [2], -2.09%; in assay [3], 2.37%; in assay [4], 2.86%; in assay [5] it was 12.1%; in [6], 2.24%. In addition, the inhibition was found to be 12.5% in assay [7], 1.37% in [8], 11.9% in assay [9] and 3.56% in assay [10].
Regarding `NC(=O)c1ccc2c(-c3ccnc(NCCCO)n3)c(-c3ccc(F)cc3)nn2c1`, the inhibition in assay [1] is 19.9%; in assay [2] it was 8.09%; in assay [3], 29%; in assay [4], 1.5%; in assay [5] it was 1.54%; in assay [6], -0.03%. Further, the inhibition is 1.7% in assay [7], 3.22% in assay [8], 4.45% in assay [9] and 2.38% in assay [10].
